Results from PubChem BioAssay AID1984 (Sanford-Burnham Center for Chemical Genomics, 2009).
In all, about 290,000 compounds went through this assay and about 35 (0.01%) were called active.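 Rule for the calls: active = EGFP signal decrease of at least 30% at 10 µM or well 3 SD below plate mean, unless failing retest; inactive = the rest, including hits failing retest or dose response.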 The full list was thinned out, with actives kept by preference.

Each molecule was assayed against p/CIP-EGFP fusion (nuclear receptor coactivator 3, mouse) (UniProt Q05BA5) (assay: p/CIP-EGFP fusion destabilizers, primary screen, fluorescence, F442A cells (AID 1984)). Settings: 16 h, at 10 µM, hits give high values.
Sequence of p/CIP-EGFP fusion (nuclear receptor coactivator 3, mouse) (Q05BA5 1-1403): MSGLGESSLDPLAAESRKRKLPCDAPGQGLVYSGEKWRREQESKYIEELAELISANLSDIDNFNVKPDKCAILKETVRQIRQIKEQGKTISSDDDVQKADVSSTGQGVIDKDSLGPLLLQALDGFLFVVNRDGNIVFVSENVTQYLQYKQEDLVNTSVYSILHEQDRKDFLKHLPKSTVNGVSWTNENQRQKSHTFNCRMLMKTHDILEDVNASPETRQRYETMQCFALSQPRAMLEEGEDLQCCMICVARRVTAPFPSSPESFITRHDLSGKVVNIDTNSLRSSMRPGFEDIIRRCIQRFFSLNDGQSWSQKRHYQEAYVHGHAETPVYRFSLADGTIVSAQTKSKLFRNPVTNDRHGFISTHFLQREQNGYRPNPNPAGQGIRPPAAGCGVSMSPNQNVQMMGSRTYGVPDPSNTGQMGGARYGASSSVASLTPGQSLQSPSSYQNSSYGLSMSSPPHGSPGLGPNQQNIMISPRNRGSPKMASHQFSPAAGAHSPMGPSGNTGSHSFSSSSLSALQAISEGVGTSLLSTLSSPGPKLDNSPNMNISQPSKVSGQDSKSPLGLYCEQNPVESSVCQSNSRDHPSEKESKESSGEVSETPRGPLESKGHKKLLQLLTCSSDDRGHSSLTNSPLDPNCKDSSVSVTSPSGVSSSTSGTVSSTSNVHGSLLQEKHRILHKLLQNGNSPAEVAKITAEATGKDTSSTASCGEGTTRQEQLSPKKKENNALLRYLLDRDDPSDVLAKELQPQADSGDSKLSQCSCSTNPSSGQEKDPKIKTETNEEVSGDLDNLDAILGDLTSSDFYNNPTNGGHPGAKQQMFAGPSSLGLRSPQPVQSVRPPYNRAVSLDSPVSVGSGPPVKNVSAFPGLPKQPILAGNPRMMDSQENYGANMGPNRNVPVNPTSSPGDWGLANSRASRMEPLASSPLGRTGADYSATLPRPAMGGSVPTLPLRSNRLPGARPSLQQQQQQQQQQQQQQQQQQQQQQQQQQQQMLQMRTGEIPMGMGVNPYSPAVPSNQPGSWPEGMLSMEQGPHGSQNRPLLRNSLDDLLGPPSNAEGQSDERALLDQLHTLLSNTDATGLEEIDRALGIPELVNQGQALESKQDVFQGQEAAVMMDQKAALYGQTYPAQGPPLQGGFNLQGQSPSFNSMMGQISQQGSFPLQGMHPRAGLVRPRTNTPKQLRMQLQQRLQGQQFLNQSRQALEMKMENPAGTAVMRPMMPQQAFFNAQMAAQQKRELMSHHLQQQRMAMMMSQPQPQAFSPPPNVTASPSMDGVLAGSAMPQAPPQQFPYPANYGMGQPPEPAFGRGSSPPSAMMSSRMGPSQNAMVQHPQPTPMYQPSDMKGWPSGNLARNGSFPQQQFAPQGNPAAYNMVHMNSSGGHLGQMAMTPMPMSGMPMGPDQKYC

Decrease of EGFP signal, inactive:
COc1cccc(NC(=O)N2CCCC2C(=O)NC2CCCCC2)c1 (configuration not stated) -18.1%, CCN1N=C(c2ccccc2)CCC1=O 5.6%, COCCCN1C(=O)c2ccc(C(=O)OCC(=O)NCc3ccccc3OC)cc2C1=O -12.5%, CCOc1ccc(CN(C)C(=O)c2ccc(=O)[nH]c2)cc1 5.1%, CCCCn1c(N)c(N(CCOC)C(=O)c2oc3ccc(OC)cc3c2C)c(=O)[nH]c1=O 9.8%, NC(=O)c1cc(S(=O)(=O)N2CCCC2)ccc1OCc1ccc(F)cc1 -4.5%, C=CCNC(=O)c1ccc2c3n(nc2c1)-c1ccc(C)cc1CO3 -3.3%, COc1cc2ccccc2cc1C(=O)Nc1ccccc1C -1.6%, O=C(O)CCCCCCCCc1cn(CN2C(=O)c3ccccc3C2=O)nn1 -13.1%, O=C(O)c1ccccc1C(=O)NC1=NN(c2ccccc2)CC1 13.1%, COc1ccc(N2CCN(C(=O)c3cccs3)CC2)cc1 -8%, Cc1nn(-c2ccccc2)c(Cl)c1/C=N/NC(=O)c1nn(C)cc1[N+](=O)[O-] -5.8%, COc1cccc(OCC(O)CNC(=O)c2oc3c(C)c(C)ccc3c2C)c1 (configuration not stated) -15.6%, CCc1ccc(OCC(=O)N(Cc2ccccc2)C2CCS(=O)(=O)C2)cc1 (configuration not stated) -11.2%, CN(C)S(=O)(=O)c1cccc(NC(=O)COC(=O)C2(c3ccccc3F)CCCC2)c1 -3%, CC(Sc1nnnn1C)C(=O)NC(=O)NC1CCCCC1 (configuration not stated) 12.9%, COc1cc(C2C(N3C(=O)c4ccccc4C3=O)C(=O)N2c2ccc(C)c(C)c2)cc(OC)c1OC (configuration not stated) 8.2%, COc1ccc(C(=O)NC(C)CCc2ccccc2)c(OC)c1 (configuration not stated) -12.7%, O=C(CNC(=O)c1ccccc1)Oc1ccc([N+](=O)[O-])cc1 -14%, CCCN(CCC)S(=O)(=O)c1ccc(C(=O)N2CC3CCC(CC3)C2)cc1 -5.7%, CC(C)(C)C1CCc2c(sc3nc(SCC(N)=O)nc(N)c23)C1 (configuration not stated) -4.6%, O=C(CCCCCn1c(=S)[nH]c2ccsc2c1=O)NC1CCCCC1 1.2%, COC(c1ccccc1)(c1ccccc1)C(Oc1nc(C)cc(C)n1)C(=O)O (configuration not stated) 0%, CC(=O)c1cccc(NC(=O)CN2C(=O)c3cccnc3Oc3ccc(Cl)cc32)c1 -7.6%, Cc1ccc(C(CNC(=O)Nc2cccc(C)c2)N2CCN(C)CC2)cc1 (configuration not stated) -22.3%, COc1ccc(-c2n[nH]c3c2CN(C(=O)c2ccc(F)cc2)CC3)cc1 -14.3%, O=C(Nc1cccc(-n2cnnn2)c1)c1cccnc1 2.8%, CS(=O)(=O)c1ccccc1C(=O)Nc1ccc2sccc2c1 -7.2%, CSCC[C@H](NC(=O)N1CCn2c1nc1ccccc12)C(=O)NCc1ccc2c(c1)OCO2 -3.3%, COc1ccc(NC(=O)CSc2nc(SC)ns2)c(OC)c1 -9.3%, CC(C)CCOc1ccc(C(=O)C[N+]2(C)CCOCC2)cc1 -10%, CCOc1cc(CN2CCCC(CO)(Cc3ccc(F)cc3F)C2)ccc1OC (configuration not stated) -5.3%, O=C(CN1CCN(S(=O)(=O)c2ccc(Br)cc2)CC1)Nc1ccccc1C(=O)c1ccccc1 -4.8%, CC(C)c1ccc(S(=O)(=O)N2CCC3(CC2)OCCO3)cc1 0.3%, O=C(NCc1cccc(C(F)(F)F)c1)c1cccc(S(=O)(=O)N2CCN(Cc3ccccc3)CC2)c1 -8.5%, CCSc1nc(O)c(C(c2cccc(OC)c2)c2c(O)nc(SCC)[nH]c2=O)c(=O)[nH]1 -4%, CC1CCN(C(=O)c2ccccc2NC(=O)Cc2ccccc2)CC1 -1.7%, O=C(c1ccc(Cl)cc1)N1N=C(c2ccccn2)CC1(O)C(F)(F)F (configuration not stated) 1.2%, COc1ccc(C(=O)NC(=S)NC2CCCCC2)cc1 -9.4%, Nc1nnc2c(C(F)(F)F)nc3ccccc3n12 -5.5%, COc1ccc(C2Nc3ccccc3C(=O)N2c2ccc(Cl)cc2)cc1Cn1cc([N+](=O)[O-])cn1 (configuration not stated) -4.3%, CCOc1ccc2c(c1)c(=O)c(S(=O)(=O)c1ccc(C)cc1)cn2CC -6%, Cc1ccc(NC(=O)CSc2nnc(CNC(=O)c3ccccc3F)o2)cc1Cl -13%, O=C(NCCc1ccccc1)c1ccc2c(c1)N(Cc1ccccc1)CCS2 5.5%, Cc1ccc(OCC(=O)Nc2ccccc2C(=O)NC2CC2)cc1C 1.1%, CN(Cc1ccccc1Cl)C(=O)C1CCC(=O)N(CCc2cccc(F)c2)C1 (configuration not stated) -8.9%, Cc1nc2nc(SCC(=O)Nc3cccc(F)c3)[nH]c2cc1Br -0.1%, CC(=O)N1CCOc2ccc(S(=O)(=O)N3CCC(C(=O)Nc4ccccc4F)CC3)cc21 11.8%, C=CCc1cc(C)ccc1OCCCn1ccnc1 10.1%, CCOc1ccccc1N1CCN(C(=O)c2ccc3[nH]c(C)c(C)c3c2)CC1 6.3%, CC(=O)[C@@]12O[C@@H]1C[C@H]1[C@@H]3CC[C@H]4C[C@@H](O)CC[C@]4(C)[C@H]3CC[C@@]12C -26.4%, Cc1c(S(=O)(=O)N2CC(C)CC(C)C2)c(=O)n(C)c(=O)n1C (configuration not stated) 4.7%
